# According to PubChem BioAssay (NCI):
# The panel holds about 83,000 compounds, 20% with a hit somewhere; the sample as a whole holds those more often.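 Cells were grown in 96-well plates and exposed to the test compound at a single concentration for 48 hours; results are reported as percent growth, with values below 10 considered active.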 Active and inactive are the calls of the source.
# System: NCI-H322M lung
# Assay: NCI-60 one-dose screen, 48 h (100 = growth as untreated, 0 = no growth, -100 = all killed)
# Settings: 10 µM unless noted
row,Structure (SMILES),growth
1,CN(C[C@H]1Cc2c(cccc2N2CCN(c3ncccn3)CC2)CN1)[C@H]1CCCc2cccnc21,50.3% (inactive)
2,COc1ccc(-c2cnoc2-c2ccc(OC)cc2O)cc1,74.6% (inactive)
3,COc1ccc(/C=N\NC(=O)CN2CCN(c3cc4c(cc3F)c(=O)c(C(=O)N/N=C/c3ccc(OC)c(OC)c3)cn4C3CC3)CC2)cc1OC,11.1% (inactive)
4,C1=Cc2ccccc2N(c2nnc(-c3ccccc3)o2)c2ccccc21,92.2% (inactive)
5,COc1ccc(-c2nc3sc(-c4cc(OC)c(OC)c(OC)c4)nn3c2/C=C2/C(=O)Nc3ccc(F)cc32)cc1,-59.4% (active)
6,O=C(Oc1ccccc1[N+](=O)[O-])C1CCCN1C(=O)OCc1ccccc1 (centres undefined),121% (inactive)
7,CC(C)(C)OC(=O)NC(CSCc1ccccc1)C(=O)ON1C(=O)CCC1=O (centres undefined),131% (inactive)
8,O=S(=O)(NCCCNc1nccc(-n2ccc3cccnc32)n1)c1ccc(Br)cc1,103% (inactive)
9,COc1ccc(/C=C2\Oc3cc(OCCCN4CCCC4)ccc3C2=O)cc1,93.1% (inactive)
10,Cc1csc(NC(c2ccc(Br)cc2)c2c(C)nc3ccccn23)n1 (centres undefined),84.9% (inactive)
11,Cn1c(=O)cc(NC(=O)CN2CCN(c3cc4c(cc3F)c(=O)c(C(=O)O)cn4C3CC3)CC2)[nH]c1=O,102% (inactive)
12,CC(C)(C)n1cc(-c2ccnc(NCCNS(=O)(=O)c3ccc(F)cc3)c2)c(-c2cccc(O)c2)n1,72.3% (inactive)
13,CC(C)(C)n1cc(-c2ccnc(NCCNS(=O)(=O)c3ccc(Cl)cc3)c2)c(-c2cccc(O)c2)n1,85.3% (inactive)
14,O=C1Nc2ccc3c(c2/C1=C\c1cc2c(cc1Br)OCO2)OCO3,1.4% (active)
15,Cc1ccc(N2CCN(C(C)C(N)=O)CC2)cc1 (centres undefined),116% (inactive)
16,COc1cc(NC(N)=NCCC(C)(C)Oc2ccc(C(F)(F)F)cc2)ncc1C#N,20.5% (inactive)
17,CCc1ccc(-c2ccc(=O)n(-c3ccc(S(N)(=O)=O)cc3)n2)cc1,115% (inactive)
18,CC[N+](CC)=c1cc2oc3cc(N(C)C)ccc3nc-2cc1C,-28.4% (active)
19,COc1cccc(-c2nc3sccn3c2-c2ccnc(NCCCNS(=O)(=O)c3ccc(F)cc3)c2)c1,69.9% (inactive)
20,N[C@H]1CN(C(=O)c2cc3cc(Br)c(F)c(F)c3[nH]2)C[C@@H]1O,89.5% (inactive)

row,Structure (SMILES),growth
1,O=C(N/N=C/C=C\c1ccccc1)C(=O)N/N=C/C=C/c1ccccc1,123% (inactive)
2,O=C(O)COc1ccc(-c2cssc2=S)cc1,104% (inactive)
3,CCOC(=O)c1c(NS(=O)(=O)c2ccc(C)cc2)sc2c1CCC1(C2)OCCO1,99.8% (inactive)
4,Cc1nc2ncccc2nc1Nc1ccc(S(=O)(=O)Nc2ccccn2)cc1,96.1% (inactive)
5,Fc1ccc(Nc2ncnc3ccc(-c4cnc5[nH]ccc5c4)cc23)cc1Cl,19.2% (inactive)
6,COc1ccc(C2C(C#N)=C(N)Oc3c2ccc2ccccc32)cc1 (centres undefined),67.8% (inactive)
7,COc1ccc(C(=O)N2NC(=O)/C(=C/c3cn(-c4ccccc4)nc3-c3ccccc3)N=C2c2ccccc2)cc1,97.3% (inactive)
8,C=C1C(=O)O[C@H]2[C@H]1CC/C(Cn1cc(CNC(=O)Cc3cn(C(=O)c4ccc(Cl)cc4)c4ccc(OC)cc34)nn1)=C\CC[C@@]1(C)O[C@@H]21,88.3% (inactive)
9,CCCCC(CC)OC(=O)C(Br)CC (centres undefined),101% (inactive)
10,O=C1/C(=C/c2ccccc2)Oc2ccc(O)c(I)c21,94.5% (inactive)
11,COC(=O)c1cc2cc(-c3ccc(OC)cc3)cnc2[nH]1,50.4% (inactive)
12,c1coc(CNc2ccnc(Nc3ccc(OCCN4CCCCC4)cc3)n2)c1,101% (inactive)
13,COc1ccc2[nH]c(C(=O)OCc3ccc4c(Cl)cc(Cl)c(O)c4n3)cc2c1,54.3% (inactive)
14,CCOC(=O)C1CCNC(=O)C1=O (centres undefined),144% (inactive)
15,O=C(O)C1CCCCN1c1nc(Cl)nc(Cl)n1 (centres undefined),106% (inactive)
16,C=C1CCC2C(C)(CO)C(O)CCC2(C)C1CC(NCc1ccccc1)C1=CCOC1=O (centres undefined),103% (inactive)
17,CCCCCCCCCCCC(=O)NCCC[N+](C)(C)CC(=O)[O-],96.6% (inactive)
18,CN(CCCCCl)P(=O)(OCc1ccc([N+](=O)[O-])o1)C(F)(F)C[C@H](NC(=O)CNC(=O)c1ccc(N=[N+]=[N-])cc1)C(=O)NCCc1ccc(O)cc1 (some centres undefined),93.8% (inactive)
19,NC(N)=Nc1nc2ccccc2o1,106% (inactive)
